# Sampled rows, rich in hits. Any-hit rate of the full collection: about 2.6%.
# LT uptake inh – inhibitors of anthrax lethal toxin internalization; Potency, µM (series often up to 40 µM), without a hit: at the highest dose activity change, negative = inhibition, actives largely listed as inhibitors; 70,000 compounds, 0.67% hits; Cells, anthrax lethal toxin internalization, FRET ratio (460/530); also: % is scaled to controls: 0 for no effect and ±100 for the full control effect; nearly all actives have a fitted effect of over 50% in size
# AmpC inh det – inhibitors of E. coli AmpC beta-lactamase with detergent; P00811; purified AmpC, nitrocefin hydrolysis with detergent; Potency, µM (titrated, usually from 28.7 µM), inactives show at the top dose activity change, negative = inhibition; 71,000 compounds, 0.09% hits; AID 584; active = well fitted curve in the direction sought with a large enough effect; inconclusive = small, poorly fitted or top-dose-only effect; also: % is scaled to controls: 0 for no effect and ±100 for the full control effect
# Target sequence (P00811 whole entry, looked up): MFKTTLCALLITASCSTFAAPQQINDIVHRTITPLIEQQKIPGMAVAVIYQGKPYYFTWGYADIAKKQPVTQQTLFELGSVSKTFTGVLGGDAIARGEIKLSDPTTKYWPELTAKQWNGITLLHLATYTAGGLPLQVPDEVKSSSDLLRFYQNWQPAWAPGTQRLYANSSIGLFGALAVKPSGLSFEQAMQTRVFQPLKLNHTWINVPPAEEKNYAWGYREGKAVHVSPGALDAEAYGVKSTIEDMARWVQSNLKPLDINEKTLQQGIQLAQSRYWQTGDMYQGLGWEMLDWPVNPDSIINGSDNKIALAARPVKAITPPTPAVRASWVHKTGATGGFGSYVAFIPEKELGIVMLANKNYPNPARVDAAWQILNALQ
#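 E. coli AmpC (5.3 nM) in 20 mM phosphate pH 7.0 with 0.01% Triton X-100, preincubated 15 min RT with compound; nitrocefin (2 uL of 800 uM stock) hydrolysis followed by 480 nm absorbance every 20 s over 4 min.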
# SmPrx2 inh – Schistosoma mansoni Prx2 inhibition; Potency, µM; 65,000 compounds, 0.07% hits; AID 448; S. mansoni Prx2 activity coupled to TGR/GSH (TGR is thioredoxin glutathione reductase), NADPH fluorescence loss, qHTS
#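 Activity is read as the drop in NADPH fluorescence (365/450 nm), recorded every 30 sec for 8 min after H2O2 addition. Prx2 is coupled to TGR-driven NADPH oxidation through glutathione, in phosphate buffer pH 7.4.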
# AmpC nodet inh – AmpC beta-lactamase inhibition, detergent-free assay. P00811. AmpC nitrocefin hydrolysis, absorbance 480 nm, no detergent. Potency, µM (doses to about 28.7 µM), for the others: top-dose activity change, negative = inhibition. 71,000 compounds, 1.8% hits. AID 585; also: % of control where 0% means no effect
#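 AmpC, 20 mM phosphate pH 7.0; 15 min cpd preinc, RT; start with nitrocefin (800 uM stock); A480 kinetic read, 20 s intervals, 4 min. No-enzyme wells = negative control.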
# Starred values were filed as active, the others as inactive; ? = inconclusive; . = no result shown; [ ] = dose if it differs, or a comment. Unless noted, calls follow the shape of the full dose curve. Potency is read from the fitted curve at half-maximal effect.
SMILES,LT uptake inh,AmpC inh det,SmPrx2 inh,AmpC nodet inh
Cc1cc2nc(SCC(=O)Nc3nonc3C)c3c(c2cc1C)CCCC3,-16.8%,1.3%,>57,12.6µM*
COc1ccccc1OC[C@H](O)CN1CCN(CC(=O)Nc2c(C)cccc2C)CC1,-7.3%,-1.7%,>57,41.8%
CCCN1CCC[C@H](c2cccc(C#N)c2)C1,-6.2%,-3.5%,>57,-10.3%
CC(C)CNC(=O)c1cccc(NC(=O)c2ccc(NC(=O)c3ccco3)cc2)c1,-3.9%,-1.0%,>57,15.8µM*[single pt active]
COc1ccc(OC2C=CC(c3ccccc3)OC2CO)c(C(C)=O)c1 (stereo not given),-7.9%[8 µM],.,.,.
COC(=O)NC(c1ccccc1)[C@@]1(C(=O)OC)CCCC1=O (stereo not given in full),-11.2%[8 µM],.,.,.
OC[C@@H]1O[C@@H](n2cnc3c(N[C@H]4CCC[C@@H]4O)ncnc32)[C@H](O)[C@H]1O,?,-2.5%,>57,-0.5%
Cc1ccc2c(c1)NC(=O)C(CC(=O)NCc1ccc(F)cc1)O2 (stereo not given),-5.7%,10.0%,>57,?
O=C1CCC[C@@H](C(C(=O)OCc2ccccc2)C(=O)OCc2ccccc2)C1,-2.9%[8 µM],.,.,.
O=C(CSc1nnc(Cc2cc(=O)[nH]c(=O)[nH]2)n1-c1ccc(F)cc1)N1CCCCC1,-5.5%,9.1%,>57,3.98µM*[single pt active]
CCC(C)NC(=O)c1cn(CC)c2ccc(S(=O)(=O)N(C)C)cc2c1=O (stereo not given),5.5%,8.0%,>57,86.3%
CCC1(CC)C(=O)NC(=NCCc2c[nH]c3ccccc23)NC1=O,?,-0.5%,>57,5.1%
Cc1cccc(C)c1OC[C@@H](N)C(C)C,-0.4%,-1.3%,>57,-5.2%
CCOC(=O)C(C(C)=O)c1c(Br)c(O)c(O)c2c(C(=O)c3ccc(C)cc3)coc12 (stereo not given),?,-3.0%,>57,6.31µM*
CCOC(=O)C(C)Sc1nnc(Cc2cc(=O)[nH]c(=O)[nH]2)n1-c1ccc(OCC)cc1 (stereo not given),0.9%,11.4%,>57,3.98µM*[single pt active]
Cc1c(-c2nc(N)nc(Nc3ccccc3)n2)oc2ccccc12,12.6µM*,-6.2%,>57,98.5%
C[N+](C)(N)CCC[N+](C)(C)N,-6.4%[8 µM],-1.2%[5.75 µM],>57,-4.8%[5.75 µM]
O=C1CCc2cc(S(=O)(=O)N3CCCC3C(=O)N3CCN(c4ccccc4F)CC3)ccc2N1 (stereo not given),-5.0%,5.1%,>57,9.8%
CCOc1ccc(N(CC(=O)N2CCCC2)S(=O)(=O)c2c(C)noc2C)cc1,-11.6%,9.2%,>57,3.98µM*[single pt active]
Cc1ccccc1NC(=O)CSc1nc(N)c(C#N)c(-c2cccs2)c1C#N,-12.1%,2.7%,>57,10µM*
COc1cc(NC(=O)C2CCC(CNc3c(N4CCCCC4)c(=O)c3=O)CC2)cc(OC)c1 (stereo not given),?,13.0%,>57,3.98µM*[single pt active]
Cc1noc(C)c1S(=O)(=O)N(CC(=O)NCc1ccc2c(c1)OCO2)c1ccc(C(C)C)cc1,5.01µM*,6.4%,>57,-9.3%
COc1cccc(-n2c(Cc3cc(=O)[nH]c(=O)[nH]3)nnc2SCC(=O)N2CCCCC2)c1,-1.6%,11.9%,>57,3.98µM*[single pt active]
COc1ccc(CNC(=O)Cc2nn(C)c(=O)c3ccccc23)cc1,-8.6%,-1.6%,>57,3.4%
O=C(CC1Oc2ccccc2NC1=O)NCCCN1CCN(C2CCCCC2)CC1 (stereo not given),-8.5%,16.8%,?,3.98µM*[single pt active]
SMILES,LT uptake inh,AmpC inh det,SmPrx2 inh,AmpC nodet inh
O=C1C2Cc3c([nH]c4ccccc34)C(c3ccccc3)N2C(=O)C2Cc3c([nH]c4ccccc34)C(c3ccccc3)N12 (stereo not given),-15.1%[8 µM],.,.,.
NC(=O)c1ccsc1NC(=O)COC(=O)c1ccccc1NCc1ccco1,?,3.5%,>57,5.01µM*
CCCCN1C(=O)C(O)(CC(=O)c2ccco2)c2cc(Br)ccc21 (stereo not given),?,11.9%,>57,2.51µM*[single pt active]
O=C(Nc1ccccc1)C1=C(O)CC(c2ccoc2)CC1=Nc1ccccc1 (stereo not given),?,-2.0%,.,-13.5%
Cn1cnc([N+](=O)[O-])c1[Se]c1nc(N)nc2c1ncn2[C@@H]1O[C@@H](CO)[C@H](O)[C@@H]1O,-6.8%[8 µM],-2.3%[5.75 µM],>57,3.0%[5.75 µM]
CCCCC(=O)Nc1cc(N(C)C)nc2ccccc12,-3.3%,-2.0%,>57,8.4%
Cc1ccc(NC(=O)CC2Oc3ccc(C)cc3NC2=O)cc1 (stereo not given),-6.1%,9.7%,>57,-15.1%
O=C(NCc1ccccc1)c1c[nH]c2ccc(S(=O)(=O)Nc3ccc4c(c3)OCCO4)cc2c1=O,-6.0%,-2.2%,>57,10µM*
Nc1nc(SCC(=O)c2ccc(Oc3ccccc3)cc2)n[nH]1,?,21.1%,>57,10µM*
O=C1Nc2ccccc2OC1CC(=O)N1CCCC1 (stereo not given),4.8%,11.2%,>57,3.98µM*[single pt active]
O=C(Cn1ncc2c(=O)oc3ccccc3c21)NCCN1CCN(c2ccccc2F)CC1,-0.3%,11.8%,>57,3.98µM*[single pt active]
